Experimental data from the supplement of paper PMC10849652.
The full data set covers some 7,900 targets. This sample favours those with a hit. About 0.6% of all pairs of compound and target were hits. Unmarked numbers belong to inactive results.

Legend:
Assay in all cases: log2 fold change, soluble protein after heating vs DMSO (PISA); higher = thermal stabilisation; K562 cells, 10 uM, 30 min; active = over 0.2 and 3.5 SD of the protein, either way, in both replicates (recomputed)
[1] = compound: COC1=CC=C(C=C1)CN2C=CC3=C2C=C(C=C3)C(=O)NO
Outline: (§1)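 Soluble protein was defined as the supernatant after 21,000xg for 90 min. It came from K562 cells at 2×10^6 cells/mL given 10 μM compound for 30 min, heated in aliquots for 3 min across 48°C-58°C, pooled, and extracted in PBS with 0.5% NP-40 at 4°C, and was quantified by TMTpro 16plex LC-MS/MS with equalised channel sums. Thermal stability against control samples, from duplicates, is reported as log2 fold change.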

zotarolimus = compound: CO[C@H]1C[C@@H]2CC[C@@H](C)[C@@](O)(O2)C(=O)C(=O)N2CCCC[C@H]2C(=O)O[C@H]([C@H](C)C[C@@H]2CC[C@H](n3cnnn3)[C@H](OC)C2)CC(=O)[C@H](C)/C=C(\C)[C@@H](O)[C@@H](OC)C(=O)[C@H](C)C[C@H](C)/C=C/C=C/C=C/1C [zotarolimus]
Outline: as §1

alisertib = compound: COc1cc(Nc2ncc3c(n2)-c2ccc(Cl)cc2C(c2c(F)cccc2OC)=NC3)ccc1C(=O)O [alisertib]
Outline: as §1

[2] = compound: COc1cc2nc(-c3cc(F)ccc3O)nc(N[C@@H]3CNC[C@H]3C(C)(C)O)c2cc1OC
Outline: as §1

gefitinib = compound: COc1cc2ncnc(Nc3ccc(F)c(Cl)c3)c2cc1OCCCN1CCOCC1 [gefitinib]
Outline: as §1

[3] = compound: COc1cccc2cc(-c3nc([C@H]4CC[C@H](C(=O)O)CC4)n4ncnc(N)c34)[nH]c12
Outline: as §1

lapatinib = compound: CS(=O)(=O)CCNCc1ccc(-c2ccc3ncnc(Nc4ccc(OCc5cccc(F)c5)c(Cl)c4)c3c2)o1 [lapatinib]
Outline: as §1

filanesib = compound: CON(C)C(=O)N1N=C(c2cc(F)ccc2F)S[C@@]1(CCCN)c1ccccc1 [filanesib]
Outline: as §1

idasanutlin = compound: COc1cc(C(=O)O)ccc1NC(=O)[C@@H]1N[C@@H](CC(C)(C)C)[C@](C#N)(c2ccc(Cl)cc2F)[C@H]1c1cccc(Cl)c1F [idasanutlin]
Outline: as §1

pictilisib = compound: CS(=O)(=O)N1CCN(Cc2cc3nc(-c4cccc5[nH]ncc45)nc(N4CCOCC4)c3s2)CC1 [pictilisib]
Outline: as §1

UniProt Q8WUD6, sequence (Q8WUD6 whole entry, looked up): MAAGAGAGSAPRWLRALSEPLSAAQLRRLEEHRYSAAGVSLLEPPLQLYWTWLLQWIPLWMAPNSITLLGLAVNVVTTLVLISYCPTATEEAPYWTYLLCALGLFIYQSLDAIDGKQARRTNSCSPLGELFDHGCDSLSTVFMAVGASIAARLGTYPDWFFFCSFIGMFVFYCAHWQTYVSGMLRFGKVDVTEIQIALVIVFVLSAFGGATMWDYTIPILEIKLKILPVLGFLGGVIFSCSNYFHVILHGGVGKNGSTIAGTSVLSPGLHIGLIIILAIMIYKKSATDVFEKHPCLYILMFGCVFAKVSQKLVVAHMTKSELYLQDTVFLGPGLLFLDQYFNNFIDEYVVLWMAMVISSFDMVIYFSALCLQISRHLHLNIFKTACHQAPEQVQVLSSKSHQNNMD
UniProt Q15417, sequence (Q15417 whole entry, looked up): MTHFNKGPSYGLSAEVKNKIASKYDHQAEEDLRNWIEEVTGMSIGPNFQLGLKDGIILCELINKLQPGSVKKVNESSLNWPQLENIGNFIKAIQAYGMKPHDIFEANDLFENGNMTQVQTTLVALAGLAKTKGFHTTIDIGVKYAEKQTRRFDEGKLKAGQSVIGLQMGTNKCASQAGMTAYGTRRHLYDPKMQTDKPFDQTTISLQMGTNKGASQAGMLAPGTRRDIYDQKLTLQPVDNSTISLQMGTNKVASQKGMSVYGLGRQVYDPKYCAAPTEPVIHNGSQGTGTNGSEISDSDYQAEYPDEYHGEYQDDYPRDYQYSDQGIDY
UniProt A8MTT3, sequence (A8MTT3 whole entry, looked up): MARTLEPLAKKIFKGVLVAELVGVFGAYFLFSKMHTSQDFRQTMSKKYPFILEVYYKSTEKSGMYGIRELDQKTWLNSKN
UniProt O60583, sequence (O60583 whole entry, looked up): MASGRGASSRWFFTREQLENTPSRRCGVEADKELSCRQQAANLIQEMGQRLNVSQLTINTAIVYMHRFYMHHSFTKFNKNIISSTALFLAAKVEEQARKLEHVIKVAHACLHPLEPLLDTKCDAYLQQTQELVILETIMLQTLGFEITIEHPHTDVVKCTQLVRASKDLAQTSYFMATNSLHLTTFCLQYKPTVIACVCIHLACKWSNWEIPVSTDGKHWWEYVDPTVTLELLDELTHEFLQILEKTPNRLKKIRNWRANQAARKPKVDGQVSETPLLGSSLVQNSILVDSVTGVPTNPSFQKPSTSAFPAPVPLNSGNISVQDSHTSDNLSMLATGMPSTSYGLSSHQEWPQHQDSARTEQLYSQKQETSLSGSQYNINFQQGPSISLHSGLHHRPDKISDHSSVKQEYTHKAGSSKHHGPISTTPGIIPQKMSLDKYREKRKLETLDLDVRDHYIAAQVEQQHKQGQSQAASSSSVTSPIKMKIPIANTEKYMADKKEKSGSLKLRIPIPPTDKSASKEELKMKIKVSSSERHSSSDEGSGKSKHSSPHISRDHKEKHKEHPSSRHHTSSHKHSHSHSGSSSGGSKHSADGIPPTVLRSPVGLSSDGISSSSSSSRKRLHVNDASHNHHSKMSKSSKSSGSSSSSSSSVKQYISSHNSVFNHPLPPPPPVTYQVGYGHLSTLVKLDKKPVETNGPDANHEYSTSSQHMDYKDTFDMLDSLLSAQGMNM
UniProt Q6ZTR5, sequence (Q6ZTR5 whole entry, looked up): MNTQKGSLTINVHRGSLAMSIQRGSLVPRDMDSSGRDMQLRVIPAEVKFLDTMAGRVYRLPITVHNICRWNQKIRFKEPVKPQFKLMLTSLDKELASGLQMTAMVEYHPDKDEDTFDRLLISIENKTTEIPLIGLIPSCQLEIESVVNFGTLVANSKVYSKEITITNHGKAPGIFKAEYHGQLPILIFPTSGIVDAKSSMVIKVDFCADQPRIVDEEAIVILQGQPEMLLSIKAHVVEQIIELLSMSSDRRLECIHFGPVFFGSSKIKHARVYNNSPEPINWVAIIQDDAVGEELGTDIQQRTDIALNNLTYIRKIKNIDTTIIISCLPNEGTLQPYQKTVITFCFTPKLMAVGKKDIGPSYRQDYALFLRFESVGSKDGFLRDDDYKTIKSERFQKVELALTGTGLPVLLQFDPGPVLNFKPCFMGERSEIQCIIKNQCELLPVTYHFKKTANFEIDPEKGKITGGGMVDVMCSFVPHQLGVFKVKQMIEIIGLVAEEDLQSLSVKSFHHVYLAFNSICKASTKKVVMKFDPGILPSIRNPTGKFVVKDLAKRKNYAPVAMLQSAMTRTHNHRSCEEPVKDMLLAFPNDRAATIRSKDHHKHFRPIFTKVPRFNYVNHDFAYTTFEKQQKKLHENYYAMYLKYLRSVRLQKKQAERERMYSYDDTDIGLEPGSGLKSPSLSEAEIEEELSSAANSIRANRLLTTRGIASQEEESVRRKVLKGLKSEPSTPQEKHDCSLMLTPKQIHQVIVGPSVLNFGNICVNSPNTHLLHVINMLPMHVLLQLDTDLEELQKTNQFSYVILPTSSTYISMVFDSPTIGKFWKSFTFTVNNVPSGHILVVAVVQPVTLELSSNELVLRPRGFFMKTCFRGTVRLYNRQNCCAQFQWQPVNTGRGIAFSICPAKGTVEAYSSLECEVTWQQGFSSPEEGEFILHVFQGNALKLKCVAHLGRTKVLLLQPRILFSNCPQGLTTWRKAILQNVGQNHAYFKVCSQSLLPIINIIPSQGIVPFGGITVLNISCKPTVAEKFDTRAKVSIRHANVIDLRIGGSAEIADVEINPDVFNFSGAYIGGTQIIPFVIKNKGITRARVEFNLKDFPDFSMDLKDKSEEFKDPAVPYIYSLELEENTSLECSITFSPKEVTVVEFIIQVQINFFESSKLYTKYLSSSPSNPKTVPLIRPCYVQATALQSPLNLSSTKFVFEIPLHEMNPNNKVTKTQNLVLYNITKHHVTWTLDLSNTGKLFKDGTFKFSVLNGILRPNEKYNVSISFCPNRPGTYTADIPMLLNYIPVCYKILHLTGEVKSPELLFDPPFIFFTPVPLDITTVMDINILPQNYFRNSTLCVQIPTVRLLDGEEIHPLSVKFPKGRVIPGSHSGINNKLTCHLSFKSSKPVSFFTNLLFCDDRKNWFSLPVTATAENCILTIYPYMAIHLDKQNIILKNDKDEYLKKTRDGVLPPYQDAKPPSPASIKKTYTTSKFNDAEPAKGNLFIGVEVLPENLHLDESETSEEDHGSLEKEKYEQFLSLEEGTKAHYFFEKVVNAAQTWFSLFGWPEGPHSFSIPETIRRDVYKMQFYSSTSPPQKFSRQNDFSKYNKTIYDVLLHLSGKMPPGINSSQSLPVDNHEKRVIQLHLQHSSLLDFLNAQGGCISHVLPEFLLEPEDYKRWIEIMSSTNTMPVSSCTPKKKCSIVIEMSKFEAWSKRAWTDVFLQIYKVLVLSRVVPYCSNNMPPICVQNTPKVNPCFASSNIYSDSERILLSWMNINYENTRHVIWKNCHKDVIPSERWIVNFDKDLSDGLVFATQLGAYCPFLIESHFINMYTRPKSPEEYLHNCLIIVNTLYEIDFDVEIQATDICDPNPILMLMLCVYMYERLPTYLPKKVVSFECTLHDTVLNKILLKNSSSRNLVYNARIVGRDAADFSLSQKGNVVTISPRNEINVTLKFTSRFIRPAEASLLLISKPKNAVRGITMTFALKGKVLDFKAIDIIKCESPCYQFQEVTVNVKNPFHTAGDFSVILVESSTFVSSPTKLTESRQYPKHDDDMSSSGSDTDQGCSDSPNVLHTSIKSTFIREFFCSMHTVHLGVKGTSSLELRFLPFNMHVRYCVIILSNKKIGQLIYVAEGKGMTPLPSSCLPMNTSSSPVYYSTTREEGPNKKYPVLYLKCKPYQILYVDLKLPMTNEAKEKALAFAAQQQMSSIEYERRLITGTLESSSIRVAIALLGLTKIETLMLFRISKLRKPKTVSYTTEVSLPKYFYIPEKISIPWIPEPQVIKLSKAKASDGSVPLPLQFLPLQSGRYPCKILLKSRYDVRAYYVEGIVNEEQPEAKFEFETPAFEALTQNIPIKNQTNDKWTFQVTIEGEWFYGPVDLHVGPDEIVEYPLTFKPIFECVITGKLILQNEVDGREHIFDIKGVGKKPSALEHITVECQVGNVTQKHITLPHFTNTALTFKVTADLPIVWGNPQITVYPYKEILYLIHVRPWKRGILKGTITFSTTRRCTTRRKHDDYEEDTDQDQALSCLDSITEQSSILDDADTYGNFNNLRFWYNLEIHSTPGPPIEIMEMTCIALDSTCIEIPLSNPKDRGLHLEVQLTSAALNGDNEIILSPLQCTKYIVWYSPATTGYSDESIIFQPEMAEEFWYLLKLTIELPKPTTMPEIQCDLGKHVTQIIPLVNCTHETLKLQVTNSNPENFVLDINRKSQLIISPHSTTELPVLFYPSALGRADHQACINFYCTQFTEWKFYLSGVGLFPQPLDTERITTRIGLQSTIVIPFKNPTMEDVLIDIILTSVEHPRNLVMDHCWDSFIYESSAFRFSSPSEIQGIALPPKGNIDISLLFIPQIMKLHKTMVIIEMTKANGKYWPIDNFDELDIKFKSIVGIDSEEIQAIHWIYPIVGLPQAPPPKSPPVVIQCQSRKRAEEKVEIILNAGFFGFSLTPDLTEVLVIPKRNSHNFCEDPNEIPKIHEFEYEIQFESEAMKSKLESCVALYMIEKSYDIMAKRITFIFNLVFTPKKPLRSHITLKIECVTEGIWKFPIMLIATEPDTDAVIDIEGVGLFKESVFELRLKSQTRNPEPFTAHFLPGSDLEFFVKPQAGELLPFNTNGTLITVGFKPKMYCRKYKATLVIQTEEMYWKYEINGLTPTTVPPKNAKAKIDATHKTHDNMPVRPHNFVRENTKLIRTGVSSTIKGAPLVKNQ
UniProt Q96GV9, sequence (Q96GV9 whole entry, looked up): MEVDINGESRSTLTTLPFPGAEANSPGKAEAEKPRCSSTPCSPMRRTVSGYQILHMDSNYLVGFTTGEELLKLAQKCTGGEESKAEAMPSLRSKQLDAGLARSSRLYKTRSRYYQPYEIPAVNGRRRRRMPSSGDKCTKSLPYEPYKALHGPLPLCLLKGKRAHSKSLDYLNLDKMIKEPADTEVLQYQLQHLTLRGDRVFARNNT
UniProt P33552, sequence (P33552 whole entry, looked up): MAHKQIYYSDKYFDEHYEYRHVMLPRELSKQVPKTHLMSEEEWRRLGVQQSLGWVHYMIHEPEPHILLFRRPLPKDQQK

| Target | log2 fold change [1] | log2 fold change (zotarolimus) | log2 fold change (alisertib) | log2 fold change [2] | log2 fold change (gefitinib) | log2 fold change [3] | log2 fold change (lapatinib) | log2 fold change (filanesib) | log2 fold change (idasanutlin) | log2 fold change (pictilisib) |
| --- | --- | --- | --- | --- | --- | --- | --- | --- | --- | --- |
| CLN3 (UniProt Q13286) | 0.008 | -0.1 | 0 | 0.08 | -0.028 | 0.139 | -0.059 |  |  |  |
| CD68 (UniProt P34810) |  |  | -0.126 |  |  | -0.025 |  | 0.05 |  |  |
| CNRIP1 (UniProt Q96F85) |  |  | 0.075 | 0.282 | 0.002 | -0.223 | 0.054 |  |  |  |
| CLCN5 isoform 2 (UniProt P51795) | -0.011 | -0.004 |  |  | 0.011 |  |  |  |  |  |
| CSNK1A1 isoform 3 (UniProt P48729) |  |  |  | -0.006 |  | 0.091 | 0.129 |  |  |  |
| CEBPZOS (UniProt A8MTT3) | 0.111 |  | -0.014 | -0.085 | 0.004 | 0.098 | -0.037 |  | -0.021 | -0.045 |
| CNN3 (UniProt Q15417) |  | 0.005 | -0.031 | 0.111 | 0.026 | -0.026 | -0.032 | -0.006 | -0.04 | 0.04 |
| CFAP47 (UniProt Q6ZTR5) |  |  |  | 0.031 |  |  | -0.106 |  | -0.496 |  |
| CEMIP2 (UniProt Q9UHN6) | -0.018 | 0.008 | 0.202 | 0.121 | 0.072 | 0.135 | 0.026 |  | 0.021 | 0.097 |
| CAD (UniProt H7BZB3) |  |  |  |  |  |  |  |  | -0.006 |  |
| CLPTM1L (UniProt G5E9Z2) |  | -0.101 | -0.199 |  | -0.142 | 0.099 |  | -0.235 | -0.446 |  |
| CKS2 (UniProt P33552) |  |  | -0.029 | 0.184 | 0.093 | 0.14 | -0.036 |  | 0.193 | -0.666 |
| CDK2AP2 (UniProt O75956) | 0.078 | -0.022 | -0.019 |  | -0.009 | -0.11 |  |  | -0.043 |  |
| C5orf30 (UniProt Q96GV9) |  |  |  | -0.094 |  |  | -0.21 |  | 0.022 |  |
| CRTC3 (UniProt Q6UUV7) |  | -0.059 | 0.202 | -0.86 (active) |  | -0.107 | 0.078 | 0.015 |  |  |
| CREB3L2 (UniProt Q70SY1) | 0.584 | 0.042 | -0.022 |  | -0.154 | 0.176 |  |  | 0.045 |  |
| CORO2A (UniProt Q92828) |  | -0.049 | 0.035 | -0.057 | -0.097 | -0.02 | -0.011 | -0.035 | -0.071 | -0.11 |
| CHPT1 (UniProt Q8WUD6) |  | -0.017 | -0.136 | -0.009 | 0.013 | -0.015 | 0.159 | -0.345 | -0.018 | -0.096 |
| CLINT1 (UniProt Q14677) | -0.371 | 0.263 | -0.137 |  | 0.077 | -0.055 |  |  | -0.012 |  |
| CPNE5 (UniProt Q9HCH3) |  | -0.102 |  |  |  |  |  |  |  |  |
| CASP7 isoform 3 (UniProt P55210) |  |  |  |  | 0.282 |  |  |  |  | 0.234 |
| CCNL1 (UniProt Q9UK58) |  |  | 0.119 |  |  | 0.167 |  |  |  |  |
| CCDC187, A0A1W2PQX5 |  |  |  |  | -0.312 |  |  |  | -0.051 | 0.191 |
| CCNT2 (UniProt O60583) |  |  | 0.039 | -0.291 | 0.163 | -0.131 | 0.085 | 0.102 | 0.143 | 0.121 |
| CASK (UniProt O14936) | 0.046 |  |  |  |  |  |  |  | -0.031 |  |
| CNN1 (UniProt P51911) |  | 0.047 | -0.055 | 0.182 | -0.14 | 0.059 | -0.068 | -0.051 | -0.048 | 0.172 |
| CARD9 (UniProt Q9H257) | -0.062 |  |  |  |  |  |  |  | 0.169 |  |
| CD84 (UniProt Q9UIB8) |  | -0.194 |  |  |  |  |  | -0.009 | -0.082 |  |
